# Experimental data reported in PubChem BioAssay (NCATS).
# Records with an inconclusive call do not appear. Values without a mark were called inactive. Activity calls are given as the source filed them. Calls come from the whole dose curve; as a rule, active = well fitted inhibition curve with a large enough effect; inconclusive = small, poorly fitted or top-dose-only effect; inactive = flat fitted curve, though single readings scatter.
# Assay: qHTS for Inhibitors of Plasmodium falciparum (HB3) proliferation (AID 504318); note: nearly all actives have a fitted effect of over 60% in size;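 for activity change, negative = inhibition: 0% = DMSO vehicle and -100% = artemisinin control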
# Details: P. falciparum HB3 in erythrocytes, SYBR Green DNA, 72 h; series mostly up to 7.21 µM; activity change, negative = inhibition: at the top concentration
# Text: Plasmodium falciparum is a virulent malarial parasite that kills 1-2 million people worldwide each year. Malaria not only inflicts tremendous suffering and morbidity on the human population, but has dramatically influenced the course of civilization with profound sociological and economic implications (Shah, S. 2010). Transmitted by mosquitoes, the sporozoite form of the parasite enters the blood stream to infect hepatocytes, where they become merozoites that infect red blood cells (erythrocytes). Within erythrocytes, merozoites begin a […] cycle of growth and division, after which the parasite is released to infect new red blood cells. Gametocytes, which form within erythrocytes as well, circulate in the bloodstream and are ingested by the mosquito, thereby completing the life cycle (see CDC website). To profile malarial lines for differential chemical responses and to identify inhibitors of malarial growth, an assay that measures P. falciparum growth and replication within erythrocytes was employed. This assay uses a DNA binding fluorescent dye (SYBR Green) to detect parasite DNA following cell lysis. Because mature erythrocytes lack DNA, only Plasmodium-derived DNA is detected. The P. falciparum line cp250, derived from a malarial isolate from Cambodia, (Mu, J., et al. 2010) was added to the panel of lines, Dd2, HB3, 7G8 and GB4 in this study. Laboratory of Assay Development and Screening Technology [ADST] and NIH Chemical Genomics Center [NCGC] Boston University, Chemistry Department, Center for Chemical Methodology and Library Development [CMLD-BU] NIH National Institute of Allergy and Infectious Diseases [NIAID]
# ADST Assay Protocol Summary: The 1536-well SYBR Green viability assay was based on the method of Bennett et al (2004) and described previously in 1536-well format (Yuan J., et al. 2009). For screening 3 ul culture medium was dispensed into 1536 well black clear bottom plates (Aurora Biotechnologies) using a Multidrop Combi (Thermo Fisher Scientific Inc.), 23 nL compounds in DMSO were added by a pin transfer (Cleveland, P.H. and Koutz, P.J, 2005) using a pin tool-based delivery system (Kalypsys), and 5 ul of erythrocytes infected with P. falciparum one of five lines (cp250, Dd2, HB3, 7G8 or GB4, 0.3% parasitemia, 2.5% hematocrit final concentration) were added. The plates were incubated at 37C in a humidified incubator in 5% CO2 for 72 h, and 2 ul lysis buffer (20 mM Tris HCl, 10 mM EDTA, 0.16% saponin, 1.6% triton X, 10X SYBR Green I (supplied as 10,000X final concentration by Invitrogen) was added to each well. The plates were mixed for 25 sec with gentle shaking and incubated overnight at room temperature in the dark. The following morning, fluorescence intensity at 485(14) nm excitation and 535(25) nm emission wavelengths was measured on an EnVision (Perkin Elmer) plate reader. Plate reads were normalized relative to the control inhibitor (0.29 uM artemisinin) and vehicle (DMSO) wells present on each plate and then corrected by an algorithm using vehicle-only control plates at the beginning and end of the compound plate stack. References Shah, S. (2010). The Fever: how malaria has ruled humankind for 500,000 years. New York, Sarah Crichton Books. CDC web site, http://www.cdc.gov/malaria/about/biology/index.html Mu, J., Myers, R.A., Jiang, H., Liu, S., Ricklefs, S., Waisberg, M., Chotivanich, K., Wilairatana, P., Krudsood, S., White, N.J., et Plasmodium falciparum genome-wide scans for positive selection, recombination hot spots and resistance to antimalarial drugs Nature Genetics 2010, 42, pp 268-271 Bennett TN, Paguio, M., Gligorijevic, B., Seudieu, C., Kosar, A. D., Davidson, E., and Roepe, P. D. Novel, rapid, and inexpensive cell-based quantification of antimalarial drug efficacy Antimicrobial Agents Chemother. 2004, 48(5): pp 1807-10 Yuan J, Johnson RL, Huang RL, Wichterman J, Jiang HY, Hayton K, Fidock DA, Wellems TE, Inglese J, Austin CP, Su XZ. […]
# Potency is the fitted concentration of half-maximal effect.
Compound,"activity change, negative = inhibition [%]",Potency
COC(=O)[C@@H]1[C@H](CCc2ccccc2)NC(=O)N(Cc2ccccc2)[C@@H]1C,1.35,
CC(C)OCCCN1C=C2C(=O)C(C)(OC(=O)CCc3ccccc3)C(=O)C=C2C=C1c1ccc(C#N)cc1 (stereo not given),-3.89,
Cc1ccc(S(=O)(=O)N[C@@H]2COC(=O)[C@@H](C)COC(=O)CC=C[C@H]2C)cc1,-4.31,
CC(C)C(=O)N[C@@H]1CCCN1C(=O)C=Cc1ccccc1,3.31,
CCCCC1=CC2=CC(=O)C(C)(OC(=O)CC)C(=O)C2=CN1CCCOC(C)C (stereo not given),-6.71,
COC(=O)C1=C(C(=O)OC)[C@@H]2N(C)c3ccccc3[C@@]23C[C@@H](C(=O)OC)N(S(=O)(=O)c2ccc(C)cc2)C3=N1,-4.22,
COC/C=C/C1=CC2=CC(=O)C(C)(OC(=O)c3cnc4ccccc4n3)C(=O)C2=CN1CCCOC(C)C (stereo not given),-0.155,
COC(=O)CCCC1=CC2=C(c3ccccc3)C(=O)C(C)(OC(=O)C3CCCC3)C(=O)C2=CN1CC1CC1 (stereo not given),-0.309,
CCCCc1nc2c(c3c1C[C@H](C)OC3)CN(C(=O)Nc1ccc(OC)cc1)CC2,-2.34,
C=CC1=C2C=C(C3CC3)N(CCCN(CC)CC)C=C2C(=O)C(C)(OC(=O)c2ccco2)C1=O (stereo not given),3.95,
CCN1C(=O)N[C@@H](c2ccc(Br)cc2)C(C(C)=O)=C1C,0.763,
CCOC(=O)CN1C(=O)N[C@@H](CCc2ccccc2)C(C(C)=O)=C1C,-3.87,
C[C@H]1Cc2c(-c3ccccc3)nc3c(c2CO1)CN(C(=O)C1CCCCC1)CC3,-5.15,
CCOC(=O)CNC(=O)O[C@@H]1C(=O)c2cc(OC)ccc2O[C@H]1c1ccc(OC)c(Br)c1,-13.6,
COc1ccc(-c2nc3c(c4c2C[C@H](c2ccccc2)OC4)CN(S(=O)(=O)c2ccc4c(c2)OCCN4C)CC3)c(C)c1,-6.73,
COC(=O)CCCC1=CC2=CC(=O)C(C)(OC(=O)c3cccs3)C(=O)C2=CN1c1cccc(C#N)c1 (stereo not given),0.646,
COC(=O)C1=C(C(=O)OC)[C@@H]2N(C)c3ccccc3[C@@]23C[C@@H](C(=O)OC)N(S(=O)(=O)c2ccc(C#N)cc2)C3=N1,-0.647,
COC(=O)CCC(=O)OC1(C)C(=O)C=C2C=C(C3CC3)N(CCCCO)C=C2C1=O (stereo not given),-5.36,
CCN1C(=O)N[C@@H](c2cccc(C(F)(F)F)c2)C(C(C)=O)=C1C,2.91,
COCCN1C(=O)N[C@@H](c2cccc(C(F)(F)F)c2)[C@@H](C(=O)OC)[C@H]1C,,inactive

Compound,"activity change, negative = inhibition [%]",Potency
COC(=O)C1=C(C(=O)OC)[C@@H]2N(C)c3ccccc3[C@@]23C[C@@H](C(=O)OC)N(C(=O)COCc2ccccc2)C3=N1,1.93,
COC/C=C/C1=CC2=CC(=O)C(C)(OC(=O)c3cnc4ccccc4n3)C(=O)C2=CN1CCc1c[nH]c2ccccc12 (stereo not given),-6.82,
COC(=O)C1=C(C(=O)OC)[C@@H]2N(C)c3ccc(OC)cc3[C@@]23C[C@@H](C(=O)OC)N(C(=O)COCc2ccccc2)C3=N1,0.808,
COc1cccc(CC(=O)N2CCc3nc(-c4ccccc4)c4c(c3C2)CO[C@@H](C)C4)c1,,inactive
COC(=O)N1C2=C(c3ccccc3[C@@H]1CC(=O)Nc1ccc3cc4ccccc4cc3c1)[C@@H]1C(=O)N(c3ccccc3)C(=O)[C@@H]1[C@H](C)C2,,1.69 µM (active)
COC(=O)CCC(=O)OC1(C)C(=O)C2=CN(CCc3ccccn3)C(c3ccc(OC)cc3)=CC2=C(Br)C1=O (stereo not given),-2.79,
CCOC(=O)CN1C(=O)N[C@@H](c2ccccc2)[C@H](C(=O)OC)[C@H]1C,-3.1,
COC(=O)CCCC1=CC2=C(c3ccccc3)C(=O)C(C)(OC(=O)C3CCCC3)C(=O)C2=CN1CCc1ccccn1 (stereo not given),-10.3,
COC(=O)CCCC1=CC2=CC(=O)C(C)(OC(=O)c3cccs3)C(=O)C2=CN1Cc1ccc2c(c1)OCO2 (stereo not given),-7.32,
C=CCOC(=O)N[C@H](C(C(=O)OC)=C(C)NCc1ccccc1)c1cccc(F)c1,2.58,
CC[C@@H](C)CN1C(=O)N[C@@H](c2ccccc2)C(C(=O)OC)=C1C,1.16,
CC[C@@H](C)CN1C(=O)N[C@@H](CCc2ccccc2)C(C(C)=O)=C1C,,inactive
COC/C=C/C1=CC2=CC(=O)C(C)(OC(=O)c3cnc4ccccc4n3)C(=O)C2=CN1c1ccc(CO)cc1 (stereo not given),2.27,
COC(=O)C1=C(C(=O)OC)[C@@H]2N(Cc3ccccc3)c3ccccc3[C@@]23C[C@@H](C(=O)OC)N(C(=O)NCCBr)C3=N1,-3.39,
CCOC(=O)CN1C(=O)N[C@@H](c2cccc(F)c2)C(C(=O)OC)=C1C,-3.96,
CCCCC1=CC2=CC(=O)C(C)(OC(=O)CC)C(=O)C2=CN1CCN1CCOCC1 (stereo not given),-1.75,
COC(=O)CCC(=O)OC1(C)C(=O)C=C2C=C(C3CC3)N(CC(C)C)C=C2C1=O (stereo not given),-6.49,
COCCN1C=C2C(=O)C(C)(OC(=O)CCC(=O)OC)C(=O)C(Br)=C2C=C1c1ccc(OC)cc1 (stereo not given),-10.9,
COC/C=C/C1=CC2=CC(=O)C(C)(OC(=O)c3cnc4ccccc4n3)C(=O)C2=CN1CC(C)C (stereo not given),-3.75,
C=CCN1C=C2C(=O)C(C)(OC(=O)CCC(=O)OC)C(=O)C=C2C=C1C1CC1 (stereo not given),-4.83,
